Test results reported in PMC5540273 (PLoS ONE, 2017).

Tested on: T1, ERK3
T1 construct: gene MAPK6
Settings: concentration: 1 μM, replicates: in singlicate; n = 1
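Note: KINOMEscan kinase panel screen.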

Row | SMILES | %Inh
1 | Cl.c1ccc(-c2ccc3c(Nc4ccc5[nH]ncc5c4)ccnc3c2)nc1 [GW440137] | 4%
2 | COc1cccc(-c2ccc3c(NC(=O)C4CC4)n[nH]c3n2)c1 [SB-710903] | 0%
3 | COc1cccc(C(=O)Nc2cccc(Oc3ccc4nc(NC(=O)C5CC5)cn4n3)c2)c1 | 0%
4 | CNC(=O)c1ccccc1Nc1nc(Nc2ccc(N3CCOCC3)cc2)ncc1Cl.Cl [GSK1576028] | 92%
5 | O=C(Nc1cccc(Oc2ccc3nc(NC(=O)C4CC4)cn3n2)c1)c1ccccc1C(F)(F)F | 0%
6 | Cc1ccc(S(=O)(=O)Nc2ccc(Nc3nccc(Nc4cccc5[nH]ncc45)n3)cc2)cc1 [GSK581271] | 0%
7 | Cc1cccc(NC(=O)Nc2ccc(Oc3ncnc4ccn(C)c34)cc2)c1 | 0%
8 | CC(=O)Nc1nc2cnc(Nc3cc(NC(=O)c4cccc(C5(C#N)CC5)c4Cl)ccc3C)nc2s1 | 13%
9 | COc1cccc(C2=C(Nc3ccc(Cl)c(C(=O)O)c3)C(=O)NC2=O)c1 [SB-390769] | 0%
10 | CN(C)S(=O)(=O)c1cc(-c2ccc3nccc(-c4cccc(S(N)(=O)=O)c4)c3c2)cnc1N [GSK1669921] | 0%
11 | O=C(Nc1ccccc1F)NC1CCN(c2ccnc(Nc3ccc(F)cc3)n2)CC1 [GSK1379800] | 20%
12 | O=C(Nc1n[nH]c2cc(-c3ccoc3)ccc12)C1CC1 [SB-738481] | 0%
13 | CSc1cccc2c(-c3ccncn3)c(-c3ccc(F)cc3)nn12 [GW514786] | 0%
14 | CN(c1ccc(NC(=O)Nc2cc(C(F)(F)F)ccc2F)cc1)c1ccnc(Nc2ccc(S(N)(=O)=O)cc2)n1 [GW809893] | 0%
15 | O=C(Nc1cccc(-c2nn3ncccc3c2-c2ccnc(Nc3ccccc3)n2)c1)c1c(F)cccc1F [GSK198271] | 0%
16 | c1ccc(-c2n[nH]cc2Nc2ccnc3ccccc23)nc1 [GW694077] | 7%
17 | Cl.Cl.NCC(C(=O)Nc1cc(Br)c(-c2ccnc3[nH]ccc23)s1)c1ccccc1 (centres unmarked) [GSK1269851] | 0%
18 | O=C(Nc1cccc(-c2nn3ccccc3c2-c2ccnc(Nc3cccc(C(F)(F)F)c3)n2)c1)c1c(F)cccc1F [GSK292658] | 0%
19 | Cc1ccc(C)c(NC(=O)NC2CCN(c3ccnc(Nc4ccc(F)cc4)n3)C2)c1 (centres unmarked) [GSK1379720] | 0%
20 | COCCOCCOc1cc2ncc3c4ccc(C#N)cc4[nH]c3c2cc1OC | 2%
21 | CN1CCN(Cc2cccc(-c3ccc4c(Nc5ccc(Oc6ccccc6)cc5)ccnc4c3)c2)CC1 [GW578342] | 0%
22 | Cl.Cl.NCC(NCc1ccc(-c2ccnc3[nH]ccc23)s1)c1ccccc1 (centres unmarked) [GSK1321565] | 2%
23 | Cn1cc(-c2ccc3c(c2)CCN3C(=O)Cc2cccc(F)c2)c2c(N)ncnc21 [GSK2603358] | 0%
24 | Clc1ccc(-c2nn3ncccc3c2-c2ccnc(Nc3ccc4c(c3)OCCO4)n2)cc1 [GW829116] | 3%
25 | Nc1ncc(-c2cccnc2)c2scc(-c3ccc4c(c3)CCN4C(=O)Cc3ccccc3)c12 [GSK683281] | 4%

Tested on: T2, ERK4
T2 construct: gene MAPK4
Settings: concentration: 1 μM, replicates: in singlicate; n = 1

Row | SMILES | %Inh
26 | CCS(=O)(=O)c1ccc(OC)c(Nc2nccc(-c3c(-c4cccc(NC(=O)c5c(F)cccc5F)c4)nn4ncccc34)n2)c1 [GSK326180] | 47%
27 | COc1cc(Nc2nccc(-c3c(-c4cccc(NC(=O)c5c(F)cccc5F)c4)nn4ncccc34)n2)cc(OC)c1OC [GSK327238] | 29%
28 | COc1ccc(-c2coc3ccc(-c4nnc(SCc5ccc(OC)c(C(F)(F)F)c5)o4)cc23)cc1 | 3%
29 | Oc1cc(Nc2ccnc3cc(I)ccc23)ccc1F [GW552771] | 0%
30 | O=c1[nH]cc(-c2ccc(N3CCOCC3)cc2)c2sc(-c3cn[nH]c3)cc12 [GSK2276055] | 19%
31 | FC(F)(F)c1ccc(/C=C/c2cncnc2Nc2ccc3[nH]c(Cc4ccccc4)nc3c2)cc1 [GW709199] | 9%
32 | Nc1ncnc2c1nc(-c1ccccc1)n2-c1ccccc1 [SKF-97293] | 0%
33 | Cn1cc(-c2ccc3c(c2)CCN3C(=O)Cc2cccc(Cl)c2)c2c(N)ncnc21 [GSK2606590] | 11%
34 | Cc1ccc(C(=O)Nc2ccc(Nc3ccnc4cc(-c5nccs5)ccc34)cc2O)cc1.Cl [GW494702] | 0%
35 | COc1cc(Nc2ncc3c(C)nc(-c4cc5ccccc5[nH]4)n3n2)cc(OC)c1OC [GW869516] | 38%
36 | COc1ccc(CNC(=O)NC2CCN(c3ccnc(Nc4ccc(F)cc4)n3)CC2)cc1 [GSK1379788] | 0%
37 | CCn1c(-c2nonc2N)nc2c(C#CC(C)(C)O)nc(OC[C@H](N)c3ccccc3)cc21 [GSK943949] | 0%
38 | Cl.c1ccc(-c2ccc3c(Nc4ccc5[nH]ncc5c4)ccnc3c2)nc1 [GW440137] | 34%
39 | COc1cccc(-c2ccc3c(NC(=O)C4CC4)n[nH]c3n2)c1 [SB-710903] | 8%
40 | COc1cccc(C(=O)Nc2cccc(Oc3ccc4nc(NC(=O)C5CC5)cn4n3)c2)c1 | 0%
41 | CNC(=O)c1ccccc1Nc1nc(Nc2ccc(N3CCOCC3)cc2)ncc1Cl.Cl [GSK1576028] | 64%
42 | O=C(Nc1cccc(Oc2ccc3nc(NC(=O)C4CC4)cn3n2)c1)c1ccccc1C(F)(F)F | 0%
43 | Cc1ccc(S(=O)(=O)Nc2ccc(Nc3nccc(Nc4cccc5[nH]ncc45)n3)cc2)cc1 [GSK581271] | 5%
44 | Cc1cccc(NC(=O)Nc2ccc(Oc3ncnc4ccn(C)c34)cc2)c1 | 0%

Row | SMILES | %Inh
45 | CC(=O)Nc1nc2cnc(Nc3cc(NC(=O)c4cccc(C5(C#N)CC5)c4Cl)ccc3C)nc2s1 | 0%
46 | COc1cccc(C2=C(Nc3ccc(Cl)c(C(=O)O)c3)C(=O)NC2=O)c1 [SB-390769] | 19%
47 | CN(C)S(=O)(=O)c1cc(-c2ccc3nccc(-c4cccc(S(N)(=O)=O)c4)c3c2)cnc1N [GSK1669921] | 0%
48 | O=C(Nc1ccccc1F)NC1CCN(c2ccnc(Nc3ccc(F)cc3)n2)CC1 [GSK1379800] | 0%
49 | O=C(Nc1n[nH]c2cc(-c3ccoc3)ccc12)C1CC1 [SB-738481] | 0%
50 | CSc1cccc2c(-c3ccncn3)c(-c3ccc(F)cc3)nn12 [GW514786] | 5%
51 | CN(c1ccc(NC(=O)Nc2cc(C(F)(F)F)ccc2F)cc1)c1ccnc(Nc2ccc(S(N)(=O)=O)cc2)n1 [GW809893] | 0%
52 | O=C(Nc1cccc(-c2nn3ncccc3c2-c2ccnc(Nc3ccccc3)n2)c1)c1c(F)cccc1F [GSK198271] | 20%
53 | c1ccc(-c2n[nH]cc2Nc2ccnc3ccccc23)nc1 [GW694077] | 0%
54 | Cl.Cl.NCC(C(=O)Nc1cc(Br)c(-c2ccnc3[nH]ccc23)s1)c1ccccc1 (centres unmarked) [GSK1269851] | 6%
55 | O=C(Nc1cccc(-c2nn3ccccc3c2-c2ccnc(Nc3cccc(C(F)(F)F)c3)n2)c1)c1c(F)cccc1F [GSK292658] | 0%
56 | Cc1ccc(C)c(NC(=O)NC2CCN(c3ccnc(Nc4ccc(F)cc4)n3)C2)c1 (centres unmarked) [GSK1379720] | 12%
57 | COCCOCCOc1cc2ncc3c4ccc(C#N)cc4[nH]c3c2cc1OC | 0%
58 | CN1CCN(Cc2cccc(-c3ccc4c(Nc5ccc(Oc6ccccc6)cc5)ccnc4c3)c2)CC1 [GW578342] | 9%
59 | Cl.Cl.NCC(NCc1ccc(-c2ccnc3[nH]ccc23)s1)c1ccccc1 (centres unmarked) [GSK1321565] | 0%
60 | Cn1cc(-c2ccc3c(c2)CCN3C(=O)Cc2cccc(F)c2)c2c(N)ncnc21 [GSK2603358] | 26%
61 | Clc1ccc(-c2nn3ncccc3c2-c2ccnc(Nc3ccc4c(c3)OCCO4)n2)cc1 [GW829116] | 0%
62 | Nc1ncc(-c2cccnc2)c2scc(-c3ccc4c(c3)CCN4C(=O)Cc3ccccc3)c12 [GSK683281] | 21%
